The structures appear in SMILES notation. Inconclusive results are not listed. A call without a number means that no potency is given here. The source made the active and inactive calls. Calls follow the shape of the dose curve; as a rule, active = well fitted inhibition curve with a large enough effect; inconclusive = small, poorly fitted or top-dose-only effect; inactive = flat fitted curve, though single readings scatter.
Potency is read from the fitted curve at half-maximal effect.

The experiment in a line: CHOP2 Reporter Counterscreen Assay for Inhibitors of Ubiquitin-specific Protease USP2a.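 Also: activated enterokinase alone at 50 pM in a cell-free format rather than USP2a or CHOP2; nearly all actives have a fitted effect of over 55% in size.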 Conditions: purified enterokinase, fluorogenic substrate, 485/531 nm; series mostly up to 38.3 µM. An outline of the steps: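 Cell-free counterscreen with pre-activated enterokinase alone (50 pM final) in 20mM Tris-HCl pH 8.0, 2mM CaCl2, 2mM beta-mercaptoethanol, 0.05% CHAPS; compound preincubation 30 min RT, reporter substrate 25nM final, fluorescence read after 10 min (Ex 485/Em 531).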
Turning to `COc1cc(C(O)P(=O)(OC(C)C)c2ccc(N(C)C)cc2)cc(OC)c1OC` (stereo not given), the Potency result was “inactive”.
Consider `Cc1cccc(N=C2NC(=O)/C(=C/C=C/c3ccco3)S2)c1`, for which the Potency was 10 µM (active).
As for `COc1ccc(-c2cc(C(F)(F)F)nc(S(C)(=O)=O)n2)cc1`, the Potency entry was “inactive”.
With `CCOC(=O)Nc1ccc(S(=O)(=O)Nc2cc(C)nc(C)n2)cc1`, the Potency result was “inactive”.
As for `FC(F)Sc1ccc(NC(=S)NC2CCCCC2)cc1`, the Potency entry is “inactive”.
In the case of `Cc1ccc(NC(=O)CN2C(=O)N/C(=C/c3ccco3)C2=O)cc1`, the Potency was 5.01 µM (active).
For `O=C(CSc1nc2ccccc2c(=O)n1CC1CCCO1)NCc1ccccc1` (stereo not given), the Potency result is “inactive”.
In the case of `CN1CCN(CCCCOc2ccc(F)cc2)CC1`, the Potency result was “inactive”.
Take `COCCn1c(CN(Cc2ccccc2)Cc2ccccc2)nc2c1c(=O)n(C)c(=O)n2C`: the Potency result was “inactive”.
Turning to `C#CCOCCOCCOCCNc1nc(N2CCN(C(=O)CCCCCCCCCCNC(=O)Cn3cc(CCCCCN)nn3)CC2)nc(N2CCN(C(=O)CCCCCCCCCCNC(=O)[C@H]([C@@H](C)CC)n3cc(CCCCCN)nn3)CC2)n1`, the Potency was 5.62 µM (active).
In the case of `COc1ccccc1-c1nnc(SCC(=O)Nc2nc(-c3ccccc3)cs2)n1C`, the Potency entry was “inactive”.
Then `Cc1ccccc1C(=O)Nc1ccc2nc3n(c(=O)c2c1)CCC3`, with “inactive”; and `CC[C@]12c3[nH]c4cc(-c5ccco5)ccc4c3CCN1C(=O)[C@@H](CC(=O)NC/C=C(\C)CCC=C(C)C)C[C@@H]2C(=O)N1CCN(C(=O)C2CC2)CC1`, with “inactive”.
`Clc1ccccc1-c1nnc2sc(-c3cccs3)nn12`: the Potency result is “inactive”.
As to `CSc1ncccc1C(=O)OCC(=O)N1CCOCC1`, the Potency result was “inactive”.

The record behind these values is PubChem BioAssay AID493169 (National Center for Advancing Translational Sciences (NCATS), 2011).
